Results on six compounds are retold here after PubChem BioAssay (NCATS).

The target in experiment [1] is Lysosomal acid glucosylceramidase (Homo sapiens) (UniProt P04062). The experiment can be described thus: Glucocerebrosidase-p2 (AID 348; in the data active means potency below about 10 µM; further: potency means the concentration at half of the fitted maximal effect). The conditions noted are these: purified GBA, blue fluorogenic substrate, 40 min. The essentials:
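Compounds titrated from 0.6 nM upwards against 0.2 nM enzyme in pH 5.9 citric acid/KH2PO4, taurocholate, tween-20; blue fluorogenic substrate 80 uM, 40 min room temperature, stopped and read Ex 365/Em 440 for AC50.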

Experiment [2] is described as follows: AP1 Signaling Pathway (AID 357).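 Further: ME-180 reporter cells stimulated with EGF at its EC50 level; on the % scale 0 is the no-effect control and ±100 the full control effect.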 The conditions noted are these: ME-180 AP-1-bla reporter, EGF-induced, beta-lactamase ratio, 5 h; at 7.69 µM (top of the series) unless noted. The essentials: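 First, ME-180 AP-1-bla cells were cultured overnight at 37 °C in low-serum Opti-MEM. Next, titrated compounds with EC50 EGF were incubated 5 hours. Finally, CCF4 was added for 2.5 hours and the 460/530 nm ratio recorded.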

Experiment [3] has as its target Cytochrome P450 1A2 (Homo sapiens) (UniProt P05177). The experiment can be described thus: p450-cyp1a2 (AID 410; calls by dose curve; further: potency means the concentration at half of the fitted maximal effect). The conditions noted are these: recombinant CYP1A2, luciferin-ME demethylation, luminescence; series mostly up to 11.4 µM. The essentials:
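Human CYP1A2 (20nM) demethylated Luciferin-ME at its Km (100uM) in 100mM KPO4. After 10 min compound preincubation, NADPH regeneration ran the reaction 60 min at room temperature. Luciferin was read by luminescence, normalized to 57 uM furafylline.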

A short description of experiment [4]: NFAT Signaling Pathway (AID 444).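 Further: carbachol stimulus at about its EC50 of 1 µM final; on the % scale 0 is the no-effect control and ±100 the full control effect.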 The following applies: Jurkat NFAT-bla M1, carbachol, beta-lactamase ratio, 5 h; at 7.69 µM (top of the series) unless noted. Summed up: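 Jurkat cells carrying an NFAT-driven β-lactamase reporter and co-transfected muscarinic M1 receptor were treated with compound plus carbachol (1 uM final, an EC50 level) for 5 h at 37 °C. CCF4 loading followed for 1 h at RT; 460/530 nm ratio gave %activity.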

The nature of experiment [5]: Stat Signaling Pathway (AID 446).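 Further: ME-180 cervical cancer cells given 40 pM IL-6 alongside compound; SIE-controlled beta-lactamase reporter measured as 460/530 nm FRET emission ratio; on the % scale 0 is the no-effect control and ±100 the full control effect.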 The conditions noted are these: ME-180 (cervical carcinoma) SIE beta-lactamase reporter, IL-6 stimulated, 5 h; at 7.69 µM (top of the series) unless noted. The essentials:
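ME-180 cells carrying a SIE-driven beta-lactamase reporter are stimulated with 40 pM IL-6 for 5 h at 37C in the presence of compound. The 460/530 nm FRET substrate ratio is read after 2.5 h at RT. Data are normalised to 300 pM IL-6 and to 125 nM JAK inhibitor controls.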

In experiment [6] the target is Glucocorticoid receptor (Homo sapiens) (UniProt P04150). The experiment can be described thus: GR-GFP Redistribution (AID 450;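 active means compounds whose dose series gives a full or clear partial fitted curve of increased nuclear translocation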; further: potency means the concentration at half of the fitted maximal effect). The following applies: U2OS GR-GFP nuclear translocation, laser cytometry, 2 h.
Glucocorticoid receptor (Homo sapiens), sequence (P04150 whole entry, looked up): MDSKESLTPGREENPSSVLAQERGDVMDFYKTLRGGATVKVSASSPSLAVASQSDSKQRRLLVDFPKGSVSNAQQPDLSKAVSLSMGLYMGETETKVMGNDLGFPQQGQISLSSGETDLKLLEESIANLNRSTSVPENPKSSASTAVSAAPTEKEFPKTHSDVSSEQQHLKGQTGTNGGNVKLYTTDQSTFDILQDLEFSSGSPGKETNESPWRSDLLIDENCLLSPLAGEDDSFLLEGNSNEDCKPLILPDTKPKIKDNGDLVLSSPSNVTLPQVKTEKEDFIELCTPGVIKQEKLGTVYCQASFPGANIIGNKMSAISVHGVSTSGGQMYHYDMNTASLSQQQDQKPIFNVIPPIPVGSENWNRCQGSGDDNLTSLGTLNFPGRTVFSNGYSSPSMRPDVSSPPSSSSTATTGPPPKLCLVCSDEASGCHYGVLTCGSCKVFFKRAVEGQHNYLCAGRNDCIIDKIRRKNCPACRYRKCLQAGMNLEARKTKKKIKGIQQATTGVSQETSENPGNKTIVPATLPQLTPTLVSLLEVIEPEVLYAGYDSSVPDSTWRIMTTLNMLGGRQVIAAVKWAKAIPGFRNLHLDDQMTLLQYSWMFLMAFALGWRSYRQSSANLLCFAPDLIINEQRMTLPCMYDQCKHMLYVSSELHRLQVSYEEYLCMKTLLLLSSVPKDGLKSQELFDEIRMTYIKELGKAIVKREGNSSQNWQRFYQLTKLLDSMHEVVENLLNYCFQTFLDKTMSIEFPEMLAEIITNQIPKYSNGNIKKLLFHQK
The target is the same in experiment [7]. The experiment can be described thus: GR-EFC Redistribution (AID 451; calls by dose curve; further: potency means the concentration at half of the fitted maximal effect). The following applies: CHO-K1 GR-EFC translocation, beta-gal luminescence, 2 h. Summed up:
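CHO-K1 cells stably expressing nuclear-localized β-gal enzyme acceptor and GR fused C-terminally to the enzyme donor fragment; ligand-driven nuclear translocation restores β-gal by complementation. Compounds titrated up to 46 uM final, 2 h at 37 °C; luminescence read.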

In experiment [8] the target is Mitogen-activated protein kinase 10 (Mus musculus) (UniProt Q61831). Briefly: JNK3 AlphaScreen Assay (AID 530).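 Further: kinase came from lysate of stimulated human HepG2 cells; signal reports phosphorylation of biotinylated GST-cJun 1-79 at Ser73 with 10 µM ATP; on the % scale 0 is the no-effect control and ±100 the full control effect.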 The conditions noted are these: JNK3 lysate, c-Jun phosphorylation; series mostly up to 11.4 µM. The essentials:
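JNK3 came from HepG2 lysates pre-activated with IL-1beta and TNF-alpha and phosphorylated biotinylated GST-cJun (1-79) at 10 uM ATP, pH 7.6, room temperature. Compounds were titrated. AlphaScreen signal used anti-phospho-cJun (Ser73) antibody.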

Experiment [9] has as its target 3',5'-cyclic-AMP phosphodiesterase 4B (Homo sapiens) (UniProt Q07343). Briefly: qHTS Assay for Inhibitors of PDE-IV (AID 607; active means well fitted activation curve with a large enough effect in the main read-out, with a control signal flat, not every such curve was filed as active; further: % of control where 0% means no effect). The conditions noted are these: HEK293 ACTOne CNG channel cells, membrane potential fluorescence; series mostly up to 22.9 µM. The essentials: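 HEK293 ACTOne cells with CNG channel (1000/well), endogenous PDE4; membrane potential dye, compounds up to 22.9 uM final. Fluorescence Ex 535/Em 590; RO 20-1724 (100 uM final) as reference.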

Experiment [10] deals with Cytochrome P450 2C9 (Homo sapiens) (UniProt P11712). Briefly: qHTS Assay for Inhibitors and Substrates of Cytochrome P450 2C9 (AID 883; active means well fitted curve in the direction sought with a large enough effect; an effect the other way counts as inactive or inconclusive; further: nearly all actives have a fitted effect of over 60% in size; further: potency means the concentration at half of the fitted maximal effect). The following applies: recombinant CYP2C9, luciferin-H luminescence, 60 min; series mostly up to 11.4 µM. The essentials:
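A luminogenic readout tracked human CYP2C9 (10nM) converting deoxyluciferin (100uM, at KM) in 25mM KPO4 during 60 min at 37C with regenerated NADPH. Values normalized to 57uM sulphaphenazole as complete inhibition.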

Experiment [11] addresses Cytochrome P450 2D6 (Homo sapiens) (UniProt P10635). Briefly: qHTS Assay for Inhibitors and Substrates of Cytochrome P450 2D6 (AID 891; active means well fitted curve in the direction sought with a large enough effect; an effect the other way counts as inactive or inconclusive; further: potency means the concentration at half of the fitted maximal effect; nearly all actives have a fitted effect of over 60% in size). The conditions noted are these: recombinant CYP2D6, luciferin-ME EGE luminescence; series mostly up to 11.4 µM. The essentials:
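Human CYP2D6 (5 nM) with 30 uM Luciferin-ME EGE (at Km) in 100 mM KPO4, compound preincubated 10 min, then NADPH regeneration system for 60 min at room temperature. Luciferin read by luminescence; normalized to 1.43 uM quinidine.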

The target in experiment [12] is Cytochrome P450 3A4 (Homo sapiens) (UniProt P08684). Briefly: qHTS Assay for Activators of Cytochrome P450 3A4 (AID 885; active means well fitted curve in the direction sought with a large enough effect; an effect the other way counts as inactive or inconclusive; further: nearly all actives have a fitted effect of over 65% in size). The conditions noted are these: recombinant CYP3A4, Luciferin-PPXE luminescence, 60 min; series mostly up to 11.4 µM. The essentials: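 Human CYP3A4 (20 nM) with Luciferin-PPXE at 25 uM (its KM) in 200 mM KPO4; 10 min compound preincubation, then NADPH regeneration and 60 min reaction at RT. Luciferin read by luminescence; normalized to 57 uM ketoconazole full inhibition.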
Cytochrome P450 3A4 (Homo sapiens), sequence (P08684 whole entry, looked up): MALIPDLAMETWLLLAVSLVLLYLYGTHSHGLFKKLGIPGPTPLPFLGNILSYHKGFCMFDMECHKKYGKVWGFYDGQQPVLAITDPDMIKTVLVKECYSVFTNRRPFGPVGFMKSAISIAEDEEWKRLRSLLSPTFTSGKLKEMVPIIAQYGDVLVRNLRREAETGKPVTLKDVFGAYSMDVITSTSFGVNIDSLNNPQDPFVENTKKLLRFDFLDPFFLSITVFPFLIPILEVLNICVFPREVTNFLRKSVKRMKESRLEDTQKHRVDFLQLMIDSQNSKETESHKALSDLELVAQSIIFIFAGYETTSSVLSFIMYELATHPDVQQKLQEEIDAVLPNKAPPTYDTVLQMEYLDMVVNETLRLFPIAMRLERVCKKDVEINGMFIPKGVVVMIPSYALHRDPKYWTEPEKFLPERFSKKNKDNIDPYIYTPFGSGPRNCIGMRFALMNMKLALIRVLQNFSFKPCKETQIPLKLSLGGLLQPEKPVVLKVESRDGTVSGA

Experiment [13] has the same target. The experiment can be described thus: qHTS Assay for Inhibitors and Substrates of Cytochrome P450 3A4 (AID 884; active means well fitted curve in the direction sought with a large enough effect; an effect the other way counts as inactive or inconclusive; further: potency means the concentration at half of the fitted maximal effect; nearly all actives have a fitted effect of over 50% in size). The conditions noted are these: recombinant CYP3A4, Luciferin-PPXE luminescence; series mostly up to 57.1 µM. The essentials: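 20 nM human CYP3A4 with 25 uM Luciferin-PPXE (at KM) in 200 mM KPO4, preincubated 10 min with compound; NADPH regeneration started a 60 min RT reaction. Luciferin detected by luminescence, normalized to 57 uM ketoconazole as full inhibition.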
A general note: qHTS replaces the single test concentration by a dilution series.

Experiment [14] deals with Cytochrome P450 2C19 (Homo sapiens) (UniProt P33261). The experiment can be described thus: qHTS Assay for Inhibitors and Substrates of Cytochrome P450 2C19 (AID 899; active means well fitted curve in the direction sought with a large enough effect; an effect the other way counts as inactive or inconclusive; further: nearly all actives have a fitted effect of over 60% in size; further: potency means the concentration at half of the fitted maximal effect). The following applies: recombinant CYP2C19, luciferin-H EGE luminescence; series mostly up to 11.4 µM. The essentials:
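NADPH-dependent conversion of Luciferin-H EGE (10uM, at KM) by 5nM enzyme in 50mM KPO4, 60 min at 37C following 10 min compound preincubation. Stopped with luciferin detection buffer; luminescence read after 20 min.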

Unmarked numbers belong to inactive results. Records with an inconclusive call do not appear. Activity calls are given as the source filed them. Unless noted, the call rests on the fitted dose curve; in most records, active means well fitted curve in either direction with a large enough effect (not every such curve was filed as active); inconclusive means small, poorly fitted or top-dose-only effect, or another doubt; inactive means flat fitted curve, though single readings scatter.

Cytochrome P450 2C19 (Homo sapiens), sequence (P33261 whole entry, looked up): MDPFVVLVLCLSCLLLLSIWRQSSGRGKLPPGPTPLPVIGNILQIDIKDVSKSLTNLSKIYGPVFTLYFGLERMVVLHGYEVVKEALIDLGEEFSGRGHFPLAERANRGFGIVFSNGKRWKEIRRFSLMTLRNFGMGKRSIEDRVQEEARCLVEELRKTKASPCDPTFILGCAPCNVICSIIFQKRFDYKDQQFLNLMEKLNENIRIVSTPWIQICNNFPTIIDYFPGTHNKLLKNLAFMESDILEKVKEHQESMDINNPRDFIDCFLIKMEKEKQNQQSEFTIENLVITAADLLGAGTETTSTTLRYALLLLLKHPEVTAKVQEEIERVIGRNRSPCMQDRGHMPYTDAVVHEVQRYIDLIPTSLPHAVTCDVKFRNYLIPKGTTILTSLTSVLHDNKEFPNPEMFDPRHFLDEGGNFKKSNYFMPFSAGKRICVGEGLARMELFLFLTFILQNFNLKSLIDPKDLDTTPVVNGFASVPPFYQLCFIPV
Cytochrome P450 2D6 (Homo sapiens), sequence (P10635 whole entry, looked up): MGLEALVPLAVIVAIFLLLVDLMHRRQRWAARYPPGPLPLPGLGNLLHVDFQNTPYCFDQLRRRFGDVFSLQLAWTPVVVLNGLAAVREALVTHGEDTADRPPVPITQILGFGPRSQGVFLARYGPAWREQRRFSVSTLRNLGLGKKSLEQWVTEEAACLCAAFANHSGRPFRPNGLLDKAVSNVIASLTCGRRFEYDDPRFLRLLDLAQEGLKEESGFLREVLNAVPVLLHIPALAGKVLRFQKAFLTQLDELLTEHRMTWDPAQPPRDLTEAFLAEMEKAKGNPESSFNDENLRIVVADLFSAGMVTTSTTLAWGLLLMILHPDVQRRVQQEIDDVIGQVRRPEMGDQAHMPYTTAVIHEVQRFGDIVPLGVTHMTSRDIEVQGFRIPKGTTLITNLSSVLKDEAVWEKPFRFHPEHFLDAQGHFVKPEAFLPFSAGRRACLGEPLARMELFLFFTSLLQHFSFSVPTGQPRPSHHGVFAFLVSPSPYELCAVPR
Lysosomal acid glucosylceramidase (Homo sapiens), sequence (P04062 whole entry, looked up): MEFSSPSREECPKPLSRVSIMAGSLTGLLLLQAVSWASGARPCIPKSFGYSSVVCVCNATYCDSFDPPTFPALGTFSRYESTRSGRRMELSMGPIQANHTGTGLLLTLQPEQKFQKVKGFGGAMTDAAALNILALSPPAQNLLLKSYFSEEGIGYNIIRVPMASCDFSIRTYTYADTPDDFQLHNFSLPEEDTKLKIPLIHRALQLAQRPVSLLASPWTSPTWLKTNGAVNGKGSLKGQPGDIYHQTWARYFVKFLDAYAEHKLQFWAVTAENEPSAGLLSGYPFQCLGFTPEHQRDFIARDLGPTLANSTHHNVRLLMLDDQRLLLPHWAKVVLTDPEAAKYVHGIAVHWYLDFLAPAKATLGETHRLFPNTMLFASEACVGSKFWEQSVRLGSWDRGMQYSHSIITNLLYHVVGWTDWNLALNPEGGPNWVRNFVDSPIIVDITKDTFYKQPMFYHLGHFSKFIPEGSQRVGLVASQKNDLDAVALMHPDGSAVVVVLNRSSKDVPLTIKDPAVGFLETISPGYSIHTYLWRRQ
Cytochrome P450 1A2 (Homo sapiens), sequence (P05177 whole entry, looked up): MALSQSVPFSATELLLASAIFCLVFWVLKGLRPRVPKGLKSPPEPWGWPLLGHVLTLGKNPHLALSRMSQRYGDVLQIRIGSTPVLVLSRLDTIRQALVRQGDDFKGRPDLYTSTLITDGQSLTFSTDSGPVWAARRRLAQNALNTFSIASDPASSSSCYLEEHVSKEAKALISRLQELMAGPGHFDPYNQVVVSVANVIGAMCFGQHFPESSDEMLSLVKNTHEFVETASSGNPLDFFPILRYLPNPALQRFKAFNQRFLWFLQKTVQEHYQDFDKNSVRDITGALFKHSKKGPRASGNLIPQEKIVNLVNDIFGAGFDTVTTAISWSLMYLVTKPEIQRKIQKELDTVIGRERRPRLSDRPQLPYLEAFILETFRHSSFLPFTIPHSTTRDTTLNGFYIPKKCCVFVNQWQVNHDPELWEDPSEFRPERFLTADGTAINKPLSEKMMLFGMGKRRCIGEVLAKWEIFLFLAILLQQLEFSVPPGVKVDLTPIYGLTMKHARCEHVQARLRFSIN
Cytochrome P450 2C9 (Homo sapiens), sequence (P11712 whole entry, looked up): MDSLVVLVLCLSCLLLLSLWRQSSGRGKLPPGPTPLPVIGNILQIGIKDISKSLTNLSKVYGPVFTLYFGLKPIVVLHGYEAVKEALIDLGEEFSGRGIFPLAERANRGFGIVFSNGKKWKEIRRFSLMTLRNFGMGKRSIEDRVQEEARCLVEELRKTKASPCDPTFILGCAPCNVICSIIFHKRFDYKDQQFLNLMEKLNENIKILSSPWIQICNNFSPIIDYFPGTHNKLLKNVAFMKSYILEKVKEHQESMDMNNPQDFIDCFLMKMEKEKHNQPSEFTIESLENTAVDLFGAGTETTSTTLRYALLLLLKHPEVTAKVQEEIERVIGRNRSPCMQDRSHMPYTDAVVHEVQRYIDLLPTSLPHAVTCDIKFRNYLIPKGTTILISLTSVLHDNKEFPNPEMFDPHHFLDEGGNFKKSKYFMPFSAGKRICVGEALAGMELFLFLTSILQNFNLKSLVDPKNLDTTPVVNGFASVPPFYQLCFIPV
3',5'-cyclic-AMP phosphodiesterase 4B (Homo sapiens), sequence (Q07343 whole entry, looked up): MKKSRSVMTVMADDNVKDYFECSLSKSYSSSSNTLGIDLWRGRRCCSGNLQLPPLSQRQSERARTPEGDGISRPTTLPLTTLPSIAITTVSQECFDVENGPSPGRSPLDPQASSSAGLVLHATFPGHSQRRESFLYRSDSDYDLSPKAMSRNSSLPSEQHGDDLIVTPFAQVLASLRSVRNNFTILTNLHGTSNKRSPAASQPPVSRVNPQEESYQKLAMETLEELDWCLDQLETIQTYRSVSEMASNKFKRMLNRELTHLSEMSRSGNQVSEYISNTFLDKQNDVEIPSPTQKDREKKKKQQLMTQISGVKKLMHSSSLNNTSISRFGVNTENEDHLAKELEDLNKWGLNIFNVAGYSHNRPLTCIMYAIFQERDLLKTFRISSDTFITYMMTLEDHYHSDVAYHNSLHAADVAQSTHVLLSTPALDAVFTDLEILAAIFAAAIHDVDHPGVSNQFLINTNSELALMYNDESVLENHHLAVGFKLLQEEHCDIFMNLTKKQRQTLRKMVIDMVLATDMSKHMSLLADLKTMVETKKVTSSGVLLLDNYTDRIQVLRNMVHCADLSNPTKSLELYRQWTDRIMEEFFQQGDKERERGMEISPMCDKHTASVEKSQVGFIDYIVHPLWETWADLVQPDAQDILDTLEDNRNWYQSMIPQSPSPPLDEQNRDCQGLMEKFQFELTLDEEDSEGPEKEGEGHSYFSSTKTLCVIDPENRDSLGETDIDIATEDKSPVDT

In the case of `Oc1c(Br)cc(CN(Cc2cc(Br)c(O)c(Br)c2)C2CCCCC2)cc1Br`, the Potency in experiment [1] is > 11.4 µM; in experiment [6] it was > 46 µM; in experiment [7] it was > 9.22 µM; in [10] it was 2.51 µM (active); in experiment [11] it was 2.51 µM (active). The values for the activity change, negative = inhibition in [2], in [3] and in experiment [4] were 11.3%, -5.7% [at 2.29 µM] and -14%, respectively. The activity, negative = inhibition in experiment [5] is -10.4%. The Potency result in experiment [8] and in experiment [9] was “inactive” throughout.

Turning to `Clc1ccc(CSCCc2ccncc2)cc1Cl`, the Potency in experiment [1] was > 11.4 µM; in experiment [3] it was 0.316 µM (active); in experiment [6] it was > 46 µM; in experiment [7] it was > 9.22 µM; in [10], 0.0794 µM (active); in experiment [11], 0.316 µM (active). Further, the activity change, negative = inhibition was -26.7% in experiment [2] and 2.37% in experiment [4]. Besides, the activity, negative = inhibition in experiment [5] is 5.37%. For the same compound, the Potency entry in experiment [8], in experiment [9] and in [12] was “inactive” throughout.

With `CC(C)CO[C@H](c1ccc2c(c1)OCO2)[C@H](C)Br`, the Potency in [1] is > 11.4 µM; in experiment [3], 0.631 µM (active); in experiment [6], > 46 µM; in [7], > 9.22 µM; in experiment [10], 2 µM (active); in experiment [13] it was 3.16 µM (active). Moreover, the Potency in experiment [14] was 0.0631 µM (active). Besides, the activity change, negative = inhibition in experiment [2] was -13.4%; in [4], -8.77%. Further, the activity, negative = inhibition in experiment [5] is 7%. Also, the Potency entry in [8], in experiment [9] and in [12] was “inactive” each time.

In the case of `CN(C)CCNCCN`, the values for the Potency in [1], in experiment [6] and in [7] were > 11.4 µM, > 46 µM and > 9.22 µM, respectively. For the same compound, the activity change, negative = inhibition in [2] is 9.73%; in experiment [4], 16.1%. Moreover, the Potency result in experiment [3], in [8], in experiment [9], in experiment [10] and in experiment [14] was “inactive” each time. In addition, the activity, negative = inhibition in experiment [5] is 4.92%.

With `S=C1N[C@H](c2ccccc2)N[C@H](c2ccccc2)S1`, the Potency in experiment [1] is > 11.4 µM; in [3], 3.16 µM (active); in [6] it was > 46 µM; in [7], > 9.22 µM; in experiment [10], 2 µM (active); in experiment [11], 3.98 µM (active). In addition, the Potency in experiment [14] is 3.98 µM (active). For the same compound, the activity change, negative = inhibition in experiment [2] was -0.71%; in experiment [4], -21.2%. The activity, negative = inhibition in experiment [5] was -1.19%. In addition, the Potency result in [8] and in experiment [9] was “inactive” throughout.

With `N#C[C@H](c1ccccc1)N1CCCN([C@@H](C#N)c2ccccc2)C1c1ccccc1O` (stereo not given in full), the Potency is > 11.4 µM in [1]; 3.98 µM (active) in [3]; > 46 µM in experiment [6]; > 9.22 µM in experiment [7]; 3.16 µM (active) in experiment [10]; 0.251 µM (active) in experiment [14]. Besides, the activity change, negative = inhibition in experiment [2] was 8.03%; in experiment [4], -26.1%. In addition, in [5], the activity, negative = inhibition is 6.35%. Further, the Potency entry in [8] and in experiment [9] was “inactive” each time.
